Assay results taken from the OligoGym collection.
Further: reference of the scale not given here.

Each sequence was assayed against PLA2R1 (assay: pooled miR-30 sensor sort-seq; sequence = guide strand). Settings: shRNA.
TTACTTTTAAATTTTATCCAGG was tested, and the sensor-assay potency score (higher = more potent) was -0.532.
Work on TTATCTGTGGTGAACAGTCCAA yielded a sensor-assay potency score (higher = more potent) of -0.19.
Sequence TTTTGTAACAGAATCCACCATG has a sensor-assay potency score (higher = more potent) of 0.0446.
Work on TTTTCTTCTAAATATACTGTAC yielded a sensor-assay potency score (higher = more potent) of -0.623.

The sequences below were run against PLAA in the same assay as above. Settings: shRNA.
TATACTTCAAGACACTCGCCAG showed a sensor-assay potency score (higher = more potent) of -0.398.
Work on TTAGTGACAAACATTGGGCTTT yielded a sensor-assay potency score (higher = more potent) of 0.657.
Sequence TAATTAGTGACAAACATTGGGC has a sensor-assay potency score (higher = more potent) of -0.357.
Sequence TAGACTGAGCTGGAAGTCGGAT has a sensor-assay potency score (higher = more potent) of -0.595.
TTTTAGATGCAGCTGATCGGTA gave a sensor-assay potency score (higher = more potent) of -0.655.
TAACACTCCACTGATAGGCTTC gave a sensor-assay potency score (higher = more potent) of 0.424.
With TTATTTGAGAATCAACACCTAA the sensor-assay potency score (higher = more potent) was -0.576.
TATTGTGGTCATTTCCACCGGT gave a sensor-assay potency score (higher = more potent) of 0.536.
Sequence TTTAACAGTCTTGTCTGCTGAT has a sensor-assay potency score (higher = more potent) of 0.5.
With TAAATCTACAGCATTCACTTAC the sensor-assay potency score (higher = more potent) was -0.27.
With TAGGTCTTGTACTACTTCCAAG the sensor-assay potency score (higher = more potent) was -1.39.
TTAACTTCTTCTCTTCAGGTGC gave a sensor-assay potency score (higher = more potent) of 0.5.

What follows are sequences tested against PLB1 in the same assay as above. Settings: shRNA.
With TAGTGGACCAGATCATTGCAGA the sensor-assay potency score (higher = more potent) was -0.927.
Sequence TATTGTTCCAGAGAGCACTGGC has a sensor-assay potency score (higher = more potent) of 0.63.
With TATTATCTTCCAGTCTTCCTGA the sensor-assay potency score (higher = more potent) was 0.718.
With TCTATGATCATCTTTCATCTTC the sensor-assay potency score (higher = more potent) was 0.303.
In the case of TACAGATTCGAATCTGTGCAGT, the sensor-assay potency score (higher = more potent) is reported as -0.43.
Work on TTGTTGGAGGTAGTCTTGCGGC yielded a sensor-assay potency score (higher = more potent) of -0.878.
In the case of TTATCTTCCAGTCTTCCTGAAA, the sensor-assay potency score (higher = more potent) is reported as -0.752.
Work on TAAGGTGGTCACATTCTCCAGG yielded a sensor-assay potency score (higher = more potent) of 0.024.
TACTGTGTGGTGACATCGGGGA showed a sensor-assay potency score (higher = more potent) of 0.115.
Work on TTGATCTTGTTTTCAAACTTAT yielded a sensor-assay potency score (higher = more potent) of -0.907.
For ATACTGTGTGGTGACATCGGGG, the sensor-assay potency score (higher = more potent) was -1.03.
TTGAAAGTCAAGTTGCAGGTTC gave a sensor-assay potency score (higher = more potent) of 0.551.

Each sequence was assayed against PLCB3 in the same assay as above. Settings: shRNA.
Work on TTGAATAGCTCCTCAGACCAGA yielded a sensor-assay potency score (higher = more potent) of -0.311.
With TTGTATTCCACAAACTCCATGG the sensor-assay potency score (higher = more potent) was -0.418.
TTTGATGAACTTACTCCCGCGC was tested, and the sensor-assay potency score (higher = more potent) was 0.0652.
TTGTCTGCTGAGAACATCTTCA was tested, and the sensor-assay potency score (higher = more potent) was -0.392.
TATTCCACAAACTCCATGGGGC gave a sensor-assay potency score (higher = more potent) of -0.0487.
With TTCGATGTAGTTGACAAGCGTG the sensor-assay potency score (higher = more potent) was -0.63.
For AAGAACACTGTGTTCACCGGGT, the sensor-assay potency score (higher = more potent) was 0.656.
TTCGTTGAGTCTCGGGTCGCGT showed a sensor-assay potency score (higher = more potent) of -0.421.
TACTTTTCGATGAGCAGCCGGG gave a sensor-assay potency score (higher = more potent) of -0.993.
ATGAAGTTCAAGAACACTGTGT gave a sensor-assay potency score (higher = more potent) of 0.354.
With TAGTTGGAGGAGTCCACGCGGG the sensor-assay potency score (higher = more potent) was -1.09.
With TTGCGCAGGAAGGTGTTCCGGG the sensor-assay potency score (higher = more potent) was -0.298.
